# Bioassay records from PubChem BioAssay.
# PolyA inhibitor: blocks polyadenylation in yeast reporter cells; S. cerevisiae SKY197-pL101 polyadenylation reporter, beta-gal luminescence; efflux-impaired pdr1/pdr3 knockout yeast; score 100 = 6 SD above DMSO; activity score, % at 12 µM; hit rate 0.02% among 300,000; AID 1875;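 active = lowest replicate activity score at least 50, where 100 means six control SD above control mean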;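 note: yeast exposed to compound for 9 h at 30 °C; higher score means more reporter readthrough which indicates perturbed polyadenylation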
# NLRP3 yeast inh: blocks the NALP3 inflammasome reconstituted in yeast | Yeast reconstituted NLRP3/ASC/caspase-1, beta-gal luminescence, 24 h | inhibition, % at 10 µM | hit rate 0.39% among 330,000 | AID 2825;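 active = inhibition of 50% or more; inactive = inhibition below 50%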;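 note: plate controls were induced DMSO wells for no effect and uninduced yeast grown without galactose for full effect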
# NALP1 yeast inh: blocks the NALP1 inflammasome reconstituted in yeast; S. cerevisiae NALP1/ASC/caspase-1 growth, X-gal OD620, 72 h; inhibition, % at 10 µM; hit rate 0.61% among 280,000; in the data active = inhibition mostly above about 24%, no sharp cut-off; inactive = mostly below about 32%
# EBNA-1 inh: blocks EBNA-1 binding to DNA; EBNA-1 DNA binding, fluorescence polarization; inhibition, % at 14.8 µM; hit rate 0.34% among 300,000; in the data active = inhibition above about 28%
# ZTA DNA inh: counter-screen for EBNA-1 inhibitors: inhibitors of Epstein-Barr virus ZTA. P03206. ZTA-DNA binding, fluorescence polarization. inhibition, % at 11 µM. hit rate 0.15% among 320,000; in the data active = inhibition above about 33%
# Target sequence (P03206 whole entry, looked up): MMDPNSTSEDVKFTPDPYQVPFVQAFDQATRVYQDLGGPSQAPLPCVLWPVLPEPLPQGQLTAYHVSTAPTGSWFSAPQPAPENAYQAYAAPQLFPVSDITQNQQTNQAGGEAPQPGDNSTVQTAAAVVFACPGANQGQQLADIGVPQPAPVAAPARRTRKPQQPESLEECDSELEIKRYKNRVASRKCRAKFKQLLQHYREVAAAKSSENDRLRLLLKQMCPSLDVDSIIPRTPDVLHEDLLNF
# dFosB act: mouse delta FosB homodimer activation. purified delta FosB, TAMRA-CDK5 oligo fluorescence polarization; percent of positive-control signal above neutral wells. activation, % at 25 µM. hit rate 0.99% among 340,000;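 active = mean activation above about 17%, with every replicate also reaching it, limit read from the data, passing the limit was not always enough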
# Active calls of the source: *; nt = no result shown. Rows were chosen to be rich in hits. Some 2.2% of all compounds tested hit in one or more screens of this group.
SMILES,PolyA inhibitor,NLRP3 yeast inh,NALP1 yeast inh,EBNA-1 inh,ZTA DNA inh,dFosB act
O=C(CSc1ncn[nH]1)NCc1ccccc1,17,7,28*,5,-7,-1
N#CC1(NC(=O)CSc2nc3ccccc3o2)CCCCC1,nt,13,nt,nt,nt,-14
Clc1ccc(-c2nc(-c3ccccn3)no2)cc1Cl,-26,18,32*,5,9,-7
Oc1ccccc1Nc1nc(NCC2CCCO2)c2ccccc2n1 (centres undefined),0,15,7,-8,-5,25*
O=C1NC(=S)S/C1=C/c1ccc(N2CCOCC2)o1,-13,7,-12,2,9,49*
CC(/C=N/NC(=O)c1ccc(Br)cc1)=C\c1ccccc1,16,8,36*,5,11,2
COc1ccc(CSCC(=O)N/N=C/c2ccc(OCC(=O)N3CCCCC3)cc2)cc1,-9,4,5,-10,2,-3
O=C1NCCCc2c1oc1ccc(O)cc21,-3,0,4,10,-3,8
O=C(CSc1nnc(C2CC2)n1-c1ccccc1)N1CCCC1,nt,9,nt,nt,nt,6
O=C(CN1C(=O)c2cccnc2Oc2ccc(Cl)cc21)Nc1ccccc1F,7,15,22,-12,4,-1
Cc1ccc(C)n1-c1cccc(C(=O)O)c1,10,5,-2,27,78*,nt
Cc1cc(C)nc(SC2=CS(=O)(=O)c3ccccc32)n1,-1,16,25,-3,-15,-7
O=C(OCc1nnc(-c2ccccc2)o1)c1cc(S(=O)(=O)N2CCOCC2)ccc1F,11,-1,nt,15,10,-7
CCC1(c2ccc(F)cc2)NC(=O)N(CC(=O)NCc2ccccc2Cl)C1=O (centres undefined),38,6,13,0,-7,-6
CC(C)C(C(=O)Nc1nccs1)N1C(=O)c2ccccc2C1=O (centres undefined),8,12,28*,-11,-5,-6
Cc1c(-c2ccc(F)cc2)[n+](=O)c(-c2ccc(F)cc2)c(C)n1[O-],7,20,42*,-6,-9,4
Cc1ccc(C(=O)Nc2scc(-c3ccccc3)c2C(=O)O)o1,-3,-7,4,-3,6,-1
O=C1C=CC(=O)N1N(c1ccccc1)c1ccccc1,5,3,105*,9,-4,1
Cc1c(C(=O)Nc2ccc3c(c2)OCCO3)sc2ncnc(N3CCCCC3C)c12 (centres undefined),-3,4,-5,-6,-1,-1
COC(=O)CSc1nnc(CNS(=O)(=O)c2ccc(C)cc2)n1C,-6,15,36*,-1,-16,-3
Cc1cc(C=O)c(C)n1-c1cccc(C(=O)O)c1,2,11,-2,-2,-6,-6
CCCN(CCC)Cc1cc2ccccc2c2c1COC2,2,-9,-6,6,11,-7
O=C(Cc1cccc2ccccc12)NN1C(=O)/C(=C\c2cccnc2)SC1=S,-1,-13,nt,18,18,141*
Cc1noc2ncnc(Oc3cc(Cl)ccc3Cl)c12,-13,-35,21*,-1,12,1
Clc1ccc2ccc3cccnc3c2n1,-9,17,6,nt,nt,-17
CCCC(=O)c1cc2c(cc1NC(=O)c1cccs1)OCCO2,-6,-15,27*,2,-7,-3
Cc1nn(CC(=O)NC2(C#N)CCCCC2)c(C)c1[N+](=O)[O-],nt,13,nt,nt,-2,7
Cc1ccc(Nc2nc(N)nc(-c3oc4ccccc4c3C)n2)cc1,-10,22,5,-16,-8,76*
COc1cccc(CNC(=O)Cn2ncn3cccc3c2=O)c1OC,-12,-2,10,-5,14,-2
O=C(CN1C(=O)/C(=C/c2ccccc2)SC1=S)NC1C=CS(=O)(=O)C1 (centres undefined),0,2,-9,7,2,0
